An excerpt weighted towards active compounds, which were near 2.2% of everything screened.
VLA-4 inh: inhibition in a human VLA-4 binding assay; P13612; VLA-4 expressing cells, ligand binding flow cytometry; inhibition, % (about 7 µM as worked out from the volumes in the protocol); actives 0.2% (n = 330,000); AID 2557; in the data active = inhibition above about 50%
Target sequence (P13612 whole entry, looked up): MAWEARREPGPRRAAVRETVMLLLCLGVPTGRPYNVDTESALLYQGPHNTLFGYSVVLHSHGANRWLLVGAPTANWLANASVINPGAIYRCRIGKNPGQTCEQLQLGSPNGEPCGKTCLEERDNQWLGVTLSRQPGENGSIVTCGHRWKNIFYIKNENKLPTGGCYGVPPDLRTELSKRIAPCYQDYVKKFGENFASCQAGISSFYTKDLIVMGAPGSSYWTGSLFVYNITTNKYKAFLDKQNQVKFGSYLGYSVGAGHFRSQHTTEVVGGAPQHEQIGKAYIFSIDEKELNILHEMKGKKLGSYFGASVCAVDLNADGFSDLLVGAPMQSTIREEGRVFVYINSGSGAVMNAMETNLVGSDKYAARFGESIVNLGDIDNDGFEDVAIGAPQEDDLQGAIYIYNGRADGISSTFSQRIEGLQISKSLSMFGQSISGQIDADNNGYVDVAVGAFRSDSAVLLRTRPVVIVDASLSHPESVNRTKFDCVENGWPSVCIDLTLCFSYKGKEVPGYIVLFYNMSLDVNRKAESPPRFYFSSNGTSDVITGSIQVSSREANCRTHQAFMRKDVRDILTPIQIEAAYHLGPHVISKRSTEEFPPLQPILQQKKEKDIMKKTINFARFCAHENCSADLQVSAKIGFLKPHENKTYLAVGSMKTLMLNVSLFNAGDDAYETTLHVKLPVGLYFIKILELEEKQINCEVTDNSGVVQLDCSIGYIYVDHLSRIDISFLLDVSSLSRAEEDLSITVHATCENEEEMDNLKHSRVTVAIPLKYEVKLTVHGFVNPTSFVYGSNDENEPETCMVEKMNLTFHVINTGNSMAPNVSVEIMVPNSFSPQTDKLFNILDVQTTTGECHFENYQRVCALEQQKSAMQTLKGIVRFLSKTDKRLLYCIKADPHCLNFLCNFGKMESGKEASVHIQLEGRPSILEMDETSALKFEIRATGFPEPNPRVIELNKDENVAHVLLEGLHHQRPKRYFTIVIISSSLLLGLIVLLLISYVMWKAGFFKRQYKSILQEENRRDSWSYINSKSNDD
MEKK2 mut-MEK5: signal of MEK5 binding to mutant human MEKK2 PB1 domain. bead flow cytometry, Alexa488-MEK5 binding to MEKK2 mutant. percent response, % at 10 µM. actives 0.35% (n = 290,000); in the data active = percent response above about 24%, passing the limit was not always enough
MEKK3 PB1 HTS: MEKK3-MEK5 PB1 interaction, increase or decrease; binding response (% of control), % at 10 µM; Q99759; actives 1.4% (n = 290,000); bead-based flow cytometry, Alexa488-MEK5 binding to MEKK3; actives lie on both sides; 0 = blocked by unlabeled MEK5, 100 = vehicle;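 active = binding response more than 3 SD above or below the average of its plate-row segment, actives on both sides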;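 note: Alexa488 bead fluorescence after subtracting the streptavidin-only scavenger bead signal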
MEKK2 WT-MEK5: raises or lowers MEK5 binding to wildtype human MEKK2 PB1 domain; Q9Y2U5; bead flow cytometry, Alexa488-MEK5 binding to MEKK2 WT; actives lie on both sides; binding response (% of control), % at 10 µM; actives 1.1% (n = 290,000); AID 1531; in the data active = binding response below about 67% or above about 130%
MEKK2wt confirm: raises or lowers MEK5 binding to wildtype human MEKK2, retest. actives 2.4% (n = 5,900). AID 1892. binding response (% of control), % at 10 µM. bead flow cytometry, Alexa488-MEK5 binding to MEKK2 WT; actives lie on both sides. shares compounds with MEKK3 PB1 HTS; in the data active = binding response below about 16% or above about 210%; inactive = in between
MEKK2mut confirm: signal of MEK5 binding to mutant human MEKK2, retest; shares compounds with MEKK3 PB1 HTS; bead flow cytometry, Alexa488-MEK5 binding to MEKK2 mutant; percent response, % at 10 µM; actives 2% (n = 5,900); AID 1893; in the data active = percent response mostly above about 71%, no sharp cut-off; inactive = mostly below about 38%;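 note: higher means compound restores mutant binding toward wildtype level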
MEKK3-MEK5 inh: MEKK3-MEK5 PB1 inhibition, single concentration confirmation; binding response (% of control), % at 10 µM; shares compounds with MEKK3 PB1 HTS; actives 1.8% (n = 5,900); bead flow cytometry, Alexa488-MEK5 binding to MEKK3; hits give low values;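 active = binding response below 72% of control, or above a set upper limit, though filed actives all read lower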;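 note: 100% = DMSO only wells and 0% = binding blocked by excess unlabeled MEK5; lower values mean stronger disruption of MEK5 binding to MEKK3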
Numbers without * were called inactive; . = no result given; [ ] = another dose, or the depositor's remark.

SMILES | VLA-4 inh | MEKK2 mut-MEK5 | MEKK3 PB1 HTS | MEKK2 WT-MEK5 | MEKK2wt confirm | MEKK2mut confirm | MEKK3-MEK5 inh
CN(C)c1ccc(/C=C(\C#N)c2ccccn2)cc1 | -6 | -2 | 99 | 104 | . | . | .
CCCn1c(SCC(=O)NC(=O)Nc2ccc(C)cc2C)n[nH]c1=O | 2 | -18 | 0.0*[inhibitor] | -5.0*[inhibitor] | 111 | 5 | 114
CCN1CCN(c2ccc(NC(=O)c3cc(S(=O)(=O)N4CCCC4)ccc3Cl)cc2)CC1 | -125 | . | . | . | . | . | .
N=c1scc(-c2ccccc2)n1/N=C/c1ccco1 | 16 | 55* | 103 | 108 | 87 | -2 | 95
Cc1ccc(NC(=S)N/N=C/c2ccc([N+](=O)[O-])s2)cc1 | -124 | -7 | 85 | 62*[inhibitor] | 73 | -14 | 94
O=C(CSc1nnc(-c2cccnc2)s1)Nc1ccccc1 | -1 | 0 | 103 | 101 | . | . | .
O=S(=O)(Nn1cnnc1)c1ccc(F)cc1 | 5 | -3 | 101 | 104 | . | . | .
CCOC(=O)Cc1csc(N/N=C/c2ccccc2)n1 | 2 | 3 | 154* | 110 | 107 | -1 | 102
CN1CCN(c2ccccc2NC(=O)c2ccc(-c3ccc(Cl)c(Cl)c3)o2)CC1 | -5 | 19 | 105 | 139* | 157 | 40 | 109
CC1CCCCN1C(=O)C(=O)c1cn(CC(=O)N2CCCC2)c2ccccc12 (configuration not stated) | 3 | -15 | 1.0*[inhibitor] | -3.0*[inhibitor] | 103 | 2 | 103
COc1cc(/C=C2\SC(=S)N(CCC(=O)N3CCCCC3)C2=O)cc(OC)c1OC | 6 | -8 | 101 | 78 | . | . | .
Cc1ccccc1N(C(=O)CNC(=O)c1ccco1)C(C(=O)NC1CCCCC1)c1cccnc1 (configuration not stated) | 5 | 7 | 100 | 99 | . | . | .
CCCOc1ccc(C(=O)Nc2ccc(S(=O)(=O)N3C[C@@H]4C[C@@H](C3)c3cccc(=O)n3C4)cc2)cc1 | 11 | . | . | . | . | . | .
O=C(NC(=S)N1CCOCC1)C12CCC3CC(CC(C3)C1)C2 | -5 | 2 | 134* | 99 | 96 | -4 | 100
Cc1ccccc1C(=O)Nc1ccccc1C(=O)N1CCC(C)CC1 | 9 | -1 | 99 | 96 | . | . | .
CCOC(=O)c1ccc(S(=O)(=O)NNC(=O)c2cccc(N(C)C)c2)cc1 | -2 | 4 | 3.0*[inhibitor] | 3.0*[inhibitor] | 98 | -3 | 100
C#CCOCCOCCOCCNc1nc(N2CCN(C(=O)[C@H](CCCCN)n3cc([C@@H](N)CO)nn3)CC2)nc(N2CCN(C(=O)[C@H](Cc3cc4ccccc4[nH]3)n3cc([C@@H](N)CC(C)C)nn3)CC2)n1 | -10 | 67* | 111 | 195* | 125 | 14 | 104
CC(=O)c1cccc(NS(C)(=O)=O)c1 | -13 | -1 | 105 | 106 | . | . | .
O=C1CCCC(O)=C1N=Nc1ccc(C(=O)O)cc1 | -5 | 4 | 102 | 104 | . | . | .
Cc1cccn2c(=O)c(/C=C(\C#N)C(=O)NC3CCS(=O)(=O)C3)c(Oc3ccc(F)cc3)nc12 (configuration not stated) | 3 | 6 | 104 | 107 | . | . | .
CCCc1cc(=O)oc2cc(OCC(=O)NC3CC(C)(C)NC(C)(C)C3)ccc12 | 4 | 6 | 102 | 102 | . | . | .
O=C1CC(C(=O)N2CCc3ccccc32)CN1c1cccc(C(F)(F)F)c1 (configuration not stated) | 4 | . | . | . | . | . | .
CCn1cc(C(=O)N[C@@H](CCSC)C(=O)NCCCn2ccnc2)c(=O)c2cc3c(cc21)OCO3 | 3 | 2 | 103 | 105 | . | . | .
CN1CCN(c2ccccc2NC(=O)c2ccc(-c3cccc([N+](=O)[O-])c3)o2)CC1 | 12 | 0 | 108 | 109 | . | . | .
COc1ccc(CN2CCN(Cc3ccon3)CC2CCO)c(C)c1C (configuration not stated) | -1 | -1 | 104 | 103 | . | . | .
CC(C)(CNC(=O)Cc1ccc(Br)cc1)N1CCOCC1 | 17 | 3 | 102 | 104 | . | . | .
O=C(CN1CCN(Cc2cccc(F)c2)CC1)NCc1ccccc1 | 3 | 1 | 94 | 95 | . | . | .
CCC(C)NCC(=O)Nc1ccc(-c2nc3cc(NC(=O)CNC(C)CC)ccc3o2)cc1 (configuration not stated) | -2 | 34* | 114 | 160* | 156 | 29 | 108
O=C(Nc1nccs1)c1ccc(-c2ccc(F)cc2)o1 | 2 | 3 | 106 | 109 | . | . | .

Source: PubChem
